# Source: PubChem BioAssay (National Center for Advancing Translational Sciences (NCATS))
# This is a sample that favours compounds with a hit; in the whole collection about 2.4% have one here.
# Pol iota inh: qHTS for Inhibitors of Polymerase Iota. hit rate 1% among 390,000. Pol iota fluorescent replication assay, 10 min. DNA polymerase iota (Homo sapiens), Q9UNA4. Potency, µM (series often up to 115 µM), without a hit: at the top dose activity, negative = inhibition, usual class: inhibitors. AID 588590, 2011; further: potency means the concentration at half of the fitted maximal effect
#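 Pol iota at 10 nM preincubated 15 min with compounds at room temperature; reaction started with fluorescent substrate, 50 nM final. Fluorescence read kinetically at 0 and 10 min; buffer-only wells as negative control.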
# WRN inhibitor: qHTS for Inhibitors of WRN Helicase; Potency, µM (titrated, usually from 114 µM), for the others: at the top dose activity change, negative = inhibition, most hits filed as inhibitors; hit rate 0.46% among 360,000; WRN helicase unwinding, fluorescent forked duplex, kinetic; AID 651768, 2012; further: potency means the concentration at half of the fitted maximal effect; on the % scale 0 is the no-effect control and ±100 the full control effect; nearly all actives have a fitted effect of over 55% in size
#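 WRN at 20 nM final was preincubated with compound for 15 min at room temperature; reaction started with 100 nM forked duplex oligonucleotide carrying fluorophore and quencher plus 2 mM ATP (final). Unwinding followed kinetically by red fluorescence (ex 525/em 598 nm).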
# Pol eta inh-1: qHTS for Inhibitors of Polymerase Eta | DNA polymerase eta (Homo sapiens), Q9Y253 | recombinant Pol eta, fluorescent DNA replication assay | Potency, µM (top dose mostly 114 µM), without a hit: at the highest dose activity change, negative = inhibition, actives largely listed as inhibitors | hit rate 1.2% among 390,000 | AID 588591, 2011; further: potency means the concentration at half of the fitted maximal effect; on the % scale 0 is the no-effect control and ±100 the full control effect
#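 Pol eta at 10 nM preincubated with compounds 15 min at room temperature; reaction started with fluorescent substrate (50 nM final) and read kinetically at 0 and 10 min.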
# FEN1 inh: qHTS Assay for the Inhibitors of Human Flap endonuclease 1 (FEN1); P39748; Potency, µM (top dose mostly 114 µM), inactives show top-dose activity change, negative = inhibition, usual class: inhibitors; Recombinant FEN1 flap cleavage, fluorescence, 15 min; hit rate 0.35% among 390,000; further: potency means the concentration at half of the fitted maximal effect; on the % scale 0 is the no-effect control and ±100 the full control effect; nearly all actives have a fitted effect of over 65% in size
# Target sequence (P39748 whole entry, looked up): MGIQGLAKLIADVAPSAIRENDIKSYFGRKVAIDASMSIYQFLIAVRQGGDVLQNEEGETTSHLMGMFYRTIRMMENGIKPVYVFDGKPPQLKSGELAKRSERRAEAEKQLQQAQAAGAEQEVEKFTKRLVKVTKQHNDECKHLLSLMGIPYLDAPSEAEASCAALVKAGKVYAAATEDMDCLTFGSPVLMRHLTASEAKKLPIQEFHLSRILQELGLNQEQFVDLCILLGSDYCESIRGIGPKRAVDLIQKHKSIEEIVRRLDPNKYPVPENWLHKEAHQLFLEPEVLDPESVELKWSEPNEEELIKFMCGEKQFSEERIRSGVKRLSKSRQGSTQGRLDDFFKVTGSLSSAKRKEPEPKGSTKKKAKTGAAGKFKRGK
#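 Steps: FEN1 (10 nM) dispensed; compound added by pin tool; 15 min at room temperature; substrate added to 50 nM final; reads at 0 min and 15 min; data normalized and fitted (four-parameter Hill).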
# POLB inh: qHTS Assay for Inhibitors of DNA Polymerase Beta; Pol beta primer extension/strand displacement, fluorescence kinetic; hit rate 1.3% among 340,000; P06746; Potency, µM (series often up to 114 µM), for inactives: at the highest dose activity change, negative = inhibition, actives largely listed as inhibitors; further: potency means the concentration at half of the fitted maximal effect; on the % scale 0 is the no-effect control and ±100 the full control effect
#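 Curves were derived by four-parameter Hill fits of normalized qHTS data. The kinetic fluorescent primer-extension read was taken at 0 and 10 min after 50 nM substrate, following a 15 min room-temperature preincubation of 10 nM enzyme with compounds.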
# Pol kappa inh-1: qHTS for Inhibitors of Polymerase Kappa; Potency, µM (titrated, usually from 107 µM), for the others: top-dose activity, negative = inhibition, most hits filed as inhibitors; DNA polymerase kappa (Homo sapiens), Q9UBT6; hit rate 0.53% among 400,000; purified Pol kappa, fluorescent DNA synthesis assay, 10 min; further: potency means the concentration at half of the fitted maximal effect; on the % scale 0 is the no-effect control and ±100 the full control effect
#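 Enzyme at 10 nM met test compounds for 15 min at room temperature. Substrate addition (50 nM final) began the reaction, which was monitored by fluorescence at 0 and 10 min.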
# GALK inh confirm: Confirmation Assay for Inhibitors of Human Galactokinase (GALK); shares compounds with Pol eta inh-1; purified GALK, Kinase-Glo ATP depletion luminescence; Potency, µM (titrated, usually from 115 µM), inactives show at the highest dose activity, negative = inhibition, hits mostly inhibitors; hit rate 70% among 150
# GALK redox cs: Confirmatory Assay for Inhibitors of Human Galactokinase (GALK): Phenol-HRP redox assay counterscreen; shares compounds with Pol eta inh-1; Phenol red-HRP H2O2 redox cycling, absorbance 600 nm; Potency, µM (series often up to 115 µM), inactives show top-dose activity change, negative = H2O2 signal, usual class: inhibitors; hit rate 40% among 150
# HEK293 tox: Secondary Assay for Inhibitors of Human Galactokinase (GALK): HEK-293 Cell Viability Assay; shares compounds with Pol eta inh-1; HEK-293 viability, ATP luminescence (CellTiter-Glo), 24/48 h; Potency, µM (doses to about 46.1 µM), without a hit: top-dose activity change, negative = cytotoxicity, actives largely listed as inhibitors; hit rate 10% among 170; AID 2547, 2010; further: potency means the concentration at half of the fitted maximal effect; on the % scale 0 is the no-effect control and ±100 the full control effect
# Pol kappa inh-2: qHTS for Inhibitors of Polymerase Kappa: Confirmatory Assay for Cherry-picked Compounds | shares compounds with Pol eta inh-1 | purified Pol-kappa, fluorescent strand-displacement substrate | Potency, µM, usual class: inhibitors | hit rate 76% among 920; further: potency means the concentration at half of the fitted maximal effect
# Pol eta inh-2: qHTS for Inhibitors of Polymerase Eta: Confirmatory Assay for Cherry-picked Compounds. shares compounds with Pol eta inh-1. Pol eta primer extension, TAMRA/BHQ fluorescence, 10 min. Potency, µM, usual class: inhibitors. hit rate 64% among 2,600; further: potency means the concentration at half of the fitted maximal effect
# Active calls of the source: *; u = inconclusive; x = no result given; ! = not confirmed by another sample; [ ] = remark or other dose. The call rests on the fitted dose curve; in most records, active means well fitted curve in the direction sought with a large enough effect; inconclusive means small, poorly fitted or top-dose-only effect, or another doubt; inactive means no such curve, though single readings can be large; an effect the other way counts as inactive or inconclusive.
SMILES,Pol iota inh,WRN inhibitor,Pol eta inh-1,FEN1 inh,POLB inh,Pol kappa inh-1,Pol eta inh-2,others
CC(=O)Nc1c(Br)cc2c(c1Br)Cc1cc(Br)ccc1-2,8%,-7%,-4%,-9%,x,-5%,x,
Cc1c(CCC(=O)O)c(=O)oc2cc3occ(-c4ccc(F)cc4)c3cc12,u,u,16%,u,u,-22%,x,
N[C@H](CSC(c1ccccc1)(c1ccccc1)c1ccccc1)C(=O)O,x,x,x,x,x,-15%[60.1 µM],x,
COc1cccc(-c2ncc3ccccc3c2COC(=O)N(C)C)c1,-11%,-2%,3%,-4%,x,-1%,x,
CCOc1ccc(/C=C(/NC(=O)c2ccc(Cl)cc2)C(=O)O)cc1OCC,-17%,14%,-13%,4%,1%,10%,x,
CCOc1ccc(C(=O)NCC(=O)N2CCN(c3ccccc3O)CC2)cc1,-4%,10%,-24%,4%,57%,6%,x,
CCCCN(C)C(=O)c1nc2ccccn2c1CN1CCC[C@H]1C(=O)OC,56%,-2%,4%,4%,-22%,-5%,x,
O=[N+]([O-])c1cccc(-c2ccc(CN3CCN(c4ccccc4)CC3)o2)c1,37%,-9%,-18%,2%,-7%,-7%,x,
Cc1ccc(C)c(/C=C(\C(=O)O)c2ccc(S(=O)(=O)N3CCCCC3)s2)c1,u,-12%[11.6 µM],50µM*,12%,22µM*,u,u,
COc1ccccc1NC(=O)c1cc2cc3ccc(OC)c(Cl)c3nc2s1,-27%,x,u,u,2.8µM*,-9%[60.1 µM],u,Pol kappa inh-2=21*
COc1ccc(OC)c([C@@H]2Nc3ccc(C(=O)O)cc3[C@@H]3C=CC[C@@H]32)c1,-7%,x,35µM*,-20%,-1%,-2%[60.1 µM],85*,Pol kappa inh-2=34*
CN(CCOc1ccccc1)C(=O)CCc1nc2sc3c(c2c(=O)[nH]1)CCCC3,25µM*,6%[11.6 µM],u,3%,u,-35%,u,
Cc1cc(NS(=O)(=O)c2ccc(NC(=O)COc3ccccc3[N+](=O)[O-])cc2)no1,35µM*,u,20µM*,-15%,18µM*,u,67*,
CN(C)CCCn1c2c3ccccc3ccc2c2oc(=O)c3ccccc3c21,14µM*,-5%[11.6 µM],u,3.2µM*,x,50µM*!,u,
N=C1/C(=C/c2ccc(Br)o2)C(=O)N=C2SC(CC(=O)N3CCCC3)=NN12,18µM*,50µM*,8.9µM*,u,8.9µM*,35µM*,38*,
Cc1[nH][nH]c(=O)c1C(c1ccc(-c2cccc(Cl)c2)o1)c1c(C)[nH][nH]c1=O,2.8µM*,-30%,79µM*,-17%,4%,0%,x,GALK inh confirm=53µM*;GALK redox cs=6.7µM*;HEK293 tox=-5%
O=C1CSC(=S)N1c1cccnc1,u,-8%[57.1 µM],2%,-13%,7%,-15%,x,
O=c1cc(-c2ccccc2O)oc2cc(O)cc(O)c12,x,x,x,x,x,-4%[19.4 µM],x,
COc1ccc(-n2c(C)cc(/C=C/c3nc(O)c([N+](=O)[O-])c(=O)[nH]3)c2C)cc1,u,-16%[57.1 µM],20µM*,u,-5%,50µM*,u,
COc1ccc(C(=O)Nc2cccc(-c3nc4cccnc4s3)c2C)c(OC)c1,79µM*,x,-4%,-2%,2%,u,x,Pol kappa inh-2=47*
O=C(Nc1cccc(Cl)c1)c1c(NC(=O)C(F)(F)F)sc2c1CCCC2,u,x,25µM*,u,u,-32%,u,
COc1ccc(NC(=O)c2ccco2)cc1NC(=O)c1cc(Cl)ccc1OC,-17%,x,89µM*,-22%,u,-1%,x,Pol kappa inh-2=42*
CCOC(=O)N1CCN(c2cc(C)c(C(C)=O)cc2F)CC1,18%,-14%,-8%,-19%,3%,-15%,x,
COc1ccccc1Oc1c(C)oc2cc(OC(=O)c3ccco3)ccc2c1=O,3%,-1%,-6%,-15%,0%,-27%,x,
N#Cc1cccc(C(c2nnnn2C2CCCC2)N2CCCCCC2)c1 (centres undefined),-4%,-10%,0%,-4%,1%,-8%,x,
COc1ccc(-n2cc(-c3ccccc3)c3c(N4CCN(CCO)CC4)ncnc32)cc1,1%,-9%,-15%,-6%,-24%,-5%,x,GALK inh confirm=-9%;GALK redox cs=-1%;HEK293 tox=-17%
O=C(NC1(O)C(=O)c2ccccc2C1=O)c1c(Cl)cccc1Cl,1.6µM*,-6%[11.6 µM],45µM*,-19%,11%,-13%,u,GALK inh confirm=24µM*;GALK redox cs=9.4µM*;HEK293 tox=14%
O=C(COC(=O)c1ccc([N+](=O)[O-])s1)NNC(=O)c1ccccc1,u,10%,u,-8%,x,-19%,x,
O=C(Sc1cccc2cccnc12)c1ccc(F)cc1,x,x,x,x,3%,x,x,
